# From PubChem BioAssay AID540256 (National Center for Advancing Translational Sciences (NCATS), 2011)
# About 3,700 (1.2%) of roughly 300,000 compounds were called active. Another 20% or so got no clear call; they are omitted. The entries come from a sample that favours actives as a whole. Unmarked numbers belong to inactive results. Calls come from the whole dose curve; tested in HEK293 cells.
# Test: qHTS for Inhibitors of binding or entry into cells for Lassa Virus; note: nearly all actives have a fitted effect of over 50% in size
# Conditions: Lassa virus pseudotype entry inhibition, cell reporter; series mostly up to 37.9 µM; activity change, negative = inhibition: at the top concentration
# % is set by controls: 0 for no effect and ±100 for the full control effect; potency is the fitted concentration of half-maximal effect.
SMILES,Potency,"activity change, negative = inhibition"
O=C1CCc2cc(S(=O)(=O)Nc3ccc(C(F)(F)F)cc3)cc3c2N1CC3,,0.263%
CC(=O)c1ccc(S(=O)(=O)N2CCN(c3nc4c(C)c(C)ccc4cc3C#N)CC2)cc1,18.3 µM (active),
CS(=O)(=O)Nc1ccc(C2=NN(S(C)(=O)=O)C(c3cccs3)C2)cc1 (stereo not drawn),,-10.6%
Cc1ccc(OCC(=O)N/N=C/c2ccncc2)cc1,,-13.7%
CCOC(=O)N1CCN(C(=O)C2CCCN(c3ncnc4c3sc3cccc(F)c34)C2)CC1 (stereo not drawn),,17.2% [at 46.1 µM]
NC(=O)C1(Nc2ccccc2Cl)CCCC1,,-22.7%
COc1ccc(/C=C2/CCCc3ccccc3C2=O)cc1,,-3.13%
COc1ccccc1N(CCOc1ccccc1)S(=O)(=O)c1ccccc1,,20.1% [at 46.1 µM]
CCOc1cc(N2CCOCC2)c(OCC)cc1NC(=O)c1cc(C)nc2ccccc12,,13.1%
CC1(C)C/C(=N/Nc2ccc([N+](=O)[O-])cc2[N+](=O)[O-])C(C)(C)O1,,-0.704%
O=C(NCCN1CCN(Cc2ccccc2)CC1)c1cc2c(=O)[nH]c3ccccc3c2s1,,-33.8%
CCOc1ccc(-c2cc(C(=O)N/N=C/c3ccc(O)cc3)c3ccccc3n2)cc1,1.41 µM (active),
CN(C)S(=O)(=O)c1cccc(NC(=O)COC(=O)c2cc(=O)[nH]c(=O)[nH]2)c1,,10.8%
Cc1cccc(N2CCN(C(=O)c3cc4c(=O)[nH]c5ccccc5c4n3C)CC2)c1C,,3.45%
O=C(Nc1cccc(Br)c1)C1CC(=O)N(C2CCCC2)C1 (stereo not drawn),,-5.96%
CCOC(=O)C1CCCN(C(=O)C2CCN(S(=O)(=O)c3ccc(Cl)c(C(F)(F)F)c3)CC2)C1 (stereo not drawn),,-19.3%
CCOC(=O)c1ccc(NC(=O)C2CCN(S(=O)(=O)c3ccc4c(c3)CCCC(=O)N4)CC2)cc1,,-0.487% [at 46.1 µM]
COc1c(Cl)cc(Cl)cc1C(=O)Nc1cccc2cccnc12,,6.22% [at 46.1 µM]
CCc1ccc2nc(N(CCCN(C)C)C(=O)c3ccc4c(c3)OCCO4)sc2c1,,1.68% [at 46.1 µM]
Cc1ccc(NC(=O)N2CCC(c3nc4c(nnn4Cc4c(F)cccc4Cl)c(=O)[nH]3)CC2)cc1,,-7.82%
COc1cccc(C=CC(=O)C=CC=Cc2ccccc2)c1,,8.13% [at 46.1 µM]
O=C(COc1ccccc1[N+](=O)[O-])N/N=C/c1ccc[nH]1,,10.1%
O=C(Nc1ncccc1O)c1ccc(S(=O)(=O)N2CCCCCC2)cc1,,10.4%
O=[N+]([O-])c1cc(S(=O)(=O)Nc2cccc(Cl)c2)ccc1N=Nc1c(O)[nH]c2ccccc12,11.2 µM (active),
COc1ccccc1C(=O)c1ccccc1C(=O)c1ccccc1,,-0.819% [at 46.1 µM]
COc1cc(/C=C/c2ccc(/C=C/c3cc(OC)c(OC)c(OC)c3)cc2)cc(OC)c1OC,11.2 µM (active),
C/C(=N\NC(=S)Nc1ccc(C)cc1)c1cc2ccccc2o1,6.51 µM (active),

SMILES,Potency,"activity change, negative = inhibition"
O=C(COc1ccccc1Cl)Nc1ccc2nc(SCC(=O)N3CCCC3)sc2c1,,-3.61% [at 46.1 µM]
O=S(=O)(O)c1cc2onnc2c2ccccc12,,1.68% [at 46.1 µM]
Cc1cccc(NC(=S)NCc2ccc3[nH]c4c(c3c2)CCCC4)c1,20.6 µM (active),
Cc1ccc(-c2noc(CCC(N)=O)n2)cc1,,3.84%
O=C(Nc1ncccc1O)c1ccc(S(=O)(=O)N2CCCC2)cc1,,-16.6%
COc1cc(Nc2nccc(-c3cnn4ncccc34)n2)cc(OC)c1,2.5 µM (active),
CCOC(=O)c1c(NC(=O)C2(C)Cc3ccccc3C(=O)O2)sc2c1CCCC2 (stereo not drawn),,-9.46%
CC(C)Cn1cnc2c1c(=O)n(CC(=O)NN)c(=O)n2Cc1ccccc1,,8.73%
CCOC(=O)CC1C(=O)NCCN1c1nc2c(C)cccn2c(=O)c1/C=C1\SC(=S)N(C(C)CC)C1=O (stereo not drawn),6.31 µM (active),
COc1cc(NC(=O)c2ccccc2NS(=O)(=O)c2ccc(Cl)s2)cc(OC)c1,11.2 µM (active),
CCCN1CCN(C(=O)CCCNC(=O)c2ccc(Cl)cc2)CC1,,19.3% [at 46.1 µM]
CCOC(=O)c1c(S(=O)(=O)Nc2cccc(Cl)c2)c(C)n(C)c1C,,-22% [at 46.1 µM]
Cc1ccc2oc(=O)c3cnn(CC(=O)N4CCN(c5cccc(Cl)c5)CC4)c3c2c1,,-7.95% [at 46.1 µM]
c1ccc2c(NC3C4CC5CC(C4)CC3C5)nc(N3CCOCC3)nc2c1 (stereo not drawn),,-20.9%
O=c1[nH]c(CCl)nc2cc(-c3ccc(Cl)cc3)sc12,10 µM (active),
CC(C)(C)c1nnc2sc(SCC(O)=C(C#N)c3nc4ccccc4[nH]3)nn2c1=O,,11.1% [at 46.1 µM]
O=C(/C=C\NCC(=O)c1ccccc1)c1ccccc1,,0.347%
COc1ccc(C)cc1Nc1nc(C)nc2c1oc1ccccc12,,-17.2%
O=C(Cn1cnc2ccccc2c1=O)NNC(=O)c1ccccc1F,,19.1%
CC1(C(=O)N/N=C/c2cc3c(cc2Br)OCO3)CC1(Br)Br (stereo not drawn),,-0.778%
CC(=O)Nc1ccc(C(=O)/C=C/c2ccc[nH]2)cc1,,-3.48%
Cc1ccc(OCC(=O)NNC(=S)NCc2ccccc2)cc1,,-3.7%
Cc1cc(C(=O)COc2ccccc2[N+](=O)[O-])c(C)n1-c1cccc(S(=O)(=O)N2CCOCC2)c1,6.31 µM (active),
CN(C)S(=O)(=O)c1cccc(NC(=O)COC(=O)/C=C/c2cccs2)c1,,-1.32%
COc1cccc(N(C(=O)c2snc(C(N)=O)c2N)C(C(=O)NCC2CCCO2)c2c[nH]c3ccccc23)c1 (stereo not drawn),5.62 µM (active),
Cc1cccc(N2CCN(C(=O)CCn3c(=O)c4cccn4c4cccnc43)CC2C)c1 (stereo not drawn),7.94 µM (active),
